SNCA expr inh – reduces expression of the alpha-synuclein gene. HEK-293 SNCA-luciferase knock-in, luminescence, 24 h. Potency, µM (top dose mostly 57.2 µM), actives largely listed as inhibitors. 140,000 compounds, 0.17% hits. AID 1671194; also: nearly all actives have a fitted effect of over 45% in size
IP6K1 inhibitor – IP6K1 kinase inhibition | Q92551 | IP6K1 kinase, ADP-Glo luminescence, 2 h; active compounds read low | activity change, % (series mostly up to about 58 µM) | 140,000 compounds, 0.81% hits | AID 1645851; in the data active = activity change below about -25%
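ADP-Glo luminescence measures ADP made by human IP6K1 during a 2 h RT reaction with ATP/IP6 (mix at 1.3 mM/130 uM); top library doses 57.5 and 19.1 uM final.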
GPT2 inh – GPT2 alanine aminotransferase inhibition; Q8TD30; Recombinant GPT2, coupled pyruvate oxidase/HRP Amplex Red fluorescence; Potency, µM (series often up to 57.7 µM), usual class: inhibitors; 100,000 compounds, 0.25% hits; also: nearly all actives have a fitted effect of over 60% in size
Target sequence (Q8TD30 whole entry, looked up): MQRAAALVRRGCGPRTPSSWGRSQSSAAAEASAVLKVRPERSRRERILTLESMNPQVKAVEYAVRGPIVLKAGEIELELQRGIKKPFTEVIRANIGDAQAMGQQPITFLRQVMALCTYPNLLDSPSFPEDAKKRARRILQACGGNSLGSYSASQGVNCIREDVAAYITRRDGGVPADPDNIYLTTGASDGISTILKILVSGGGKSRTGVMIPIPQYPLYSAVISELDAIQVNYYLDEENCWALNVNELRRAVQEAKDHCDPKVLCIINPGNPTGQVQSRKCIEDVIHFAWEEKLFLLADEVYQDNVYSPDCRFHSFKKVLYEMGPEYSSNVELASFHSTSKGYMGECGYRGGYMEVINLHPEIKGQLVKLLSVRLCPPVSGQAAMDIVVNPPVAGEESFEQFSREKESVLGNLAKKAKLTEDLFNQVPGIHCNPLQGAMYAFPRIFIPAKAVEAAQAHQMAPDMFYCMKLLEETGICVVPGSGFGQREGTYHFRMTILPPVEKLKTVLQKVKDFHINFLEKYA
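GPT2 10ng/uL, a-KG 250uM, L-Ala 2mM, HEPES pH7.5 + 0.0001% Tween; 30 min RT. Then Amplex mix (PO/HRP/ThPP), 30 min RT dark, fluorescence. AOA 50uM used as positive control.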
HEK293 viab – cell viability loss counter-screen; 150,000 compounds, 0.12% hits; Potency, µM (titrated, usually from 57.1 µM), usual class: cytotoxic; HEK-293-SNCA-luc viability, GF-AFC fluorescence, 24 h; also: nearly all actives have a fitted effect of over 30% in size
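HEK-293-SNCA-luc cells (1500/well) plated 24 h, then exposed 24 h to a dilution series; GF-AFC added 30 min at 37C, fluorescence 405/540 nm; normalised to medium-only and DMSO wells, Hill fit.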
IP6K1 conf – human IP6K1 inhibition, confirmatory; 1,200 compounds, 13% hits; shares compounds with IP6K1 inhibitor; recombinant IP6K1 kinase, ADP-Glo luminescence, 2 h; Potency, µM (series often up to 49 µM), actives largely listed as inhibitors; AID 1645852; also: nearly all actives have a fitted effect of over 65% in size
Large screens that a line does not name were inactive (follow-up assays come after a bar, where shown); ! = not confirmed by another sample. In the library only some 1.1% were active in any assay of this set; here they are far more common. Unless noted, calls follow the shape of the dose curve; as a rule, active = well fitted curve in the direction sought with a large enough effect; inconclusive = small, poorly fitted or top-dose-only effect, or another doubt; inactive = no such curve, though single readings can be large; an effect the other way counts as inactive or inconclusive.

Cc1cc(Nc2nc(N[C@@H](C)c3ncc(F)cn3)ncc2Cl)n[nH]1	SNCA expr inh inconclusive, HEK293 viab inconclusive | IP6K1 conf inactive
O=C(Nc1cccc(C(F)(F)F)c1)Nc1cccs1	IP6K1 inhibitor -33 (no result: GPT2 inh) | IP6K1 conf inconclusive
COc1cccc(CN(Cc2ccco2)c2cnc(S(C)(=O)=O)nc2C(=O)Nc2cccc(Cl)c2C)c1	IP6K1 inhibitor -28 (no result: GPT2 inh) | IP6K1 conf inactive
Cc1n[nH]c(C)c1CCC(=O)Nc1ccc2c(c1)C(=O)N1CCC[C@H]1C(=O)N2	none
Cc1ccc(C(=O)N2CCC3(CC2)CC(CO)N(C(=O)c2ccccc2)C3)s1 (stereo unspecified)	none
Nc1ccc(N=Nc2ccccc2)c(N)n1	IP6K1 inhibitor -37 | IP6K1 conf inconclusive
O=C(COc1ccccc1)NC[C@H]1O[C@H](Cc2cc(CN3CCNCC3)on2)CC[C@@H]1O	none
CS(=O)(=O)c1ncc(N(Cc2ccco2)Cc2ccco2)c(C(=O)Nc2ccccc2Br)n1	none (no result: GPT2 inh)
CCCCCN(CCC(=O)NCc1ccc2c(c1)OCO2)C(=O)c1cc(C)oc1C	GPT2 inh inconclusive
O=c1c2nc(OCc3ccc(F)cc3)ccc2ncn1C1CC1	none
COc1ccc(-c2nc3ncccc3[nH]2)cc1	IP6K1 inhibitor -27! | IP6K1 conf inconclusive
Cc1oncc1C(=O)Nc1ccc(C(F)(F)F)cc1	none | IP6K1 conf inactive
CN(Cc1noc(C2CCCC2)n1)c1cc(C2CC(O)C2)ncn1 (stereo unspecified)	IP6K1 inhibitor -28 | IP6K1 conf inactive
COc1ccccc1-c1nc(-c2c(C)noc2C)cc2cc(CN(C)C)oc12	none
Cc1nc2cc(-c3cccc(F)c3)nn2c(C)c1CCC(=O)NC1CCCCC1	SNCA expr inh inconclusive (no result: GPT2 inh)
CCCCN(C)C(=O)CCC1CCN(c2cc(NC3CC3)ncn2)CC1	SNCA expr inh inconclusive
Cc1ccc(CN(Cc2ccco2)c2cnc(S(C)(=O)=O)nc2C(=O)Nc2ccc(Br)cc2)o1	IP6K1 inhibitor -27 (no result: GPT2 inh) | IP6K1 conf inactive
CCOC(=O)c1c(C)n(-c2ccccc2)c2ccc(OC(=O)c3ccccc3NC(=O)C(C)C)cc12	SNCA expr inh inconclusive, HEK293 viab inconclusive (no result: GPT2 inh)
Cc1ccc(NC(=O)c2cc(-c3ccc[nH]3)n[nH]2)cc1	none | IP6K1 conf inactive
Cc1ccc(C(=O)N2CCC3(CC2)NC(=O)N(c2ccc(F)cc2)N3)c(C)c1	GPT2 inh inconclusive
O=C1[C@H]2CN(Cc3cc(Br)ccc3F)C[C@H]2C(=O)N1CCc1ccccc1	none
COc1ccc(C2=NN(S(C)(=O)=O)C(c3cn(-c4ccccc4)nc3-c3cccs3)C2)cc1 (stereo unspecified)	none (no result: GPT2 inh)
COc1ccc(C(=O)N2CCC(C(=O)N3CCCCCCNC(=O)CC3)CC2)cc1	none
O=C(Nc1ccc2oc(-c3cccnc3)nc2c1)c1ccccc1F	IP6K1 inhibitor -30 (no result: GPT2 inh) | IP6K1 conf inconclusive
O=C(C1C2C(=O)N(Cc3ccc(F)cc3)C[C@@]23C=C[C@@H]1O3)N1CCSCC1 (stereo partly specified)	none
O=C(CCc1ccccc1)N(Cc1cccnc1)c1nc2ccc(F)cc2s1	none (no result: GPT2 inh)
Cn1nnnc1Sc1ncnc2scc(-c3ccc(C#N)cc3)c12	none (no result: SNCA expr inh, IP6K1 inhibitor, GPT2 inh, HEK293 viab) | IP6K1 conf inactive
COc1ccc(-c2nc(-c3c(C)noc3C)cc3cc(CN(C)C)oc23)cn1	IP6K1 inhibitor -49 | IP6K1 conf inconclusive
CCn1cc(CN2CCN(Cc3ccccc3)CC2)ccc1=O	GPT2 inh inconclusive
COc1cc(-c2nc(-c3c(C)noc3C)cc3cc(CN(C)C)oc23)ccn1	IP6K1 inhibitor -33 | IP6K1 conf inconclusive
Cn1nnnc1Sc1ncnc2scc(-c3cc4ccccc4o3)c12	none (no result: SNCA expr inh, IP6K1 inhibitor, GPT2 inh, HEK293 viab) | IP6K1 conf inactive
CCCCNC(=O)C1CCN(c2nc3ccccc3nc2C(F)(F)F)CC1	IP6K1 inhibitor -29 (no result: GPT2 inh) | IP6K1 conf inactive
COc1cccc(-c2cnc([C@@H]3COCCN3Cc3ccc(S(C)(=O)=O)cc3)[nH]2)c1	none
O[C@@H]1CCC2CC1[C@@H](O)CN2Cc1ccc(-c2ccccc2)cc1 (stereo partly specified)	none (no result: SNCA expr inh, GPT2 inh, HEK293 viab)
Cc1cccc(N2CCN(c3ccc(C(=O)O)cc3NC(=O)c3cccc(Cl)c3)CC2C)c1 (stereo unspecified)	IP6K1 inhibitor -28 (no result: GPT2 inh) | IP6K1 conf inconclusive
COc1ccccc1-n1c(=O)c(C(=O)N2CCN(C(=O)Cc3ccccn3)CC2)nc2cccnc21	none
O=C1N(c2ccccc2)c2ccccc2C12CCN(Cc1cccc3ccccc13)C2 (stereo unspecified)	none
O=C(Nc1ccc(N2CCC(N3CCCCC3)CC2)c(C(=O)O)c1)c1ccc(Br)cc1	IP6K1 inhibitor -29 (no result: GPT2 inh) | IP6K1 conf inconclusive
Cc1noc(C)c1[S+](=O)([O-])N1CCC2(CC1)CC(c1cccc(C(F)(F)F)c1)=NO2	none (no result: SNCA expr inh, GPT2 inh, HEK293 viab)
COc1ccc(CCCc2nnc(SCC(=O)Nc3cccc(C)c3)o2)cc1	IP6K1 inhibitor -33 (no result: GPT2 inh) | IP6K1 conf inactive
CC#C[C@@H](CC(=O)O)c1ccc(OCc2cccc(-c3ccc(C(F)(F)F)cc3)c2)cc1	IP6K1 inhibitor -28, GPT2 inh inconclusive (no result: SNCA expr inh) | IP6K1 conf inconclusive
Cc1cn(C)c(CC(=O)N2CCN(c3cccc(Cl)c3)CC2)c1C(=O)O	IP6K1 inhibitor -26 (no result: GPT2 inh) | IP6K1 conf inactive
O=C(Nc1cnc(N2CCC(N3CCCCC3)CC2)c(C(=O)O)c1)c1ccc(Br)cc1	IP6K1 inhibitor -34 (no result: GPT2 inh) | IP6K1 conf inconclusive
CCc1nnc(NC(=O)c2nc(S(=O)(=O)Cc3ccc(C)cc3)ncc2Cl)s1	SNCA expr inh inconclusive, IP6K1 inhibitor -33, HEK293 viab 28µM (no result: GPT2 inh) | IP6K1 conf inactive
COC(=O)N1CCCC1C(=O)N1CCC(N2Cc3ccccc3C2=O)CC1 (stereo unspecified)	none
Cc1ccc(C(=O)N2CCC3(CC2)CC(N(Cc2ccc(F)cc2)C2CC2)CCO3)cn1 (stereo unspecified)	IP6K1 inhibitor -26 | IP6K1 conf inactive
CCOc1ccc(NC(=O)c2cc(-c3ccc[nH]3)n[nH]2)cc1	none | IP6K1 conf inactive
O=C(NCc1cccc(C(F)(F)F)c1)C1CCCN(Cc2cccc(-c3ccc(F)cc3F)c2)C1 (stereo unspecified)	SNCA expr inh inconclusive
O=C(c1ccco1)N(Cc1cccnc1)c1nc2ccc(F)cc2s1	IP6K1 inhibitor -27 (no result: GPT2 inh) | IP6K1 conf inactive
CC(NC(=O)c1cccc2c1CCN2C(=O)Nc1ccccc1)c1cccnc1 (stereo unspecified)	none
O=C1c2c(-c3nc(-c4ccsc4)no3)nnn2CCN1Cc1cc(F)cc(F)c1	none
Cc1cc(Nc2nc(NC(C)c3ccc(F)cc3)c(C#N)cc2F)n[nH]1 (stereo unspecified)	none (no result: SNCA expr inh, IP6K1 inhibitor, GPT2 inh, HEK293 viab) | IP6K1 conf inactive
Cc1ccsc1C(=O)N1CCCC(Cc2nc(C3CCOCC3)no2)C1 (stereo unspecified)	none
CCc1cccc(NC(=O)c2cc(-c3ccc[nH]3)n[nH]2)c1	IP6K1 inhibitor -30 | IP6K1 conf 9.2µM
COc1ccc(NC(=O)CSc2nnc3scc(-c4ccc(Cl)cc4)n23)cc1	HEK293 viab inconclusive (no result: GPT2 inh)
COc1ccc(F)cc1-c1ccc(CN2CCCCC2C(=O)NCc2ccccc2)cc1 (stereo unspecified)	none (no result: SNCA expr inh, GPT2 inh, HEK293 viab)

Compound activity (PubChem BioAssay)
